# Assays:
# Settings in all cases: concentration: 1 μM, replicates: in singlicate; n = 1
# [1] = system: T1, HASPIN
# T1 construct: gene GSG2
# [2] = system: HCK
# [3] = system: HIPK1
# [4] = system: HIPK2
# [5] = system: HIPK3
# [6] = system: HIPK4
# [7] = system: HPK1
# [8] = system: HUNK
# [9] = system: ICK
# [10] = system: IGF1R
# [11] = system: T2, IKK-alpha
# T2 construct: gene CHUK
# [12] = system: T3, IKK-beta
# T3 construct: gene IKBKB
# [13] = system: T4, IKK-epsilon
# T4 construct: gene IKBKE
# [14] = system: INSRR
# [15] = system: INSR
# [16] = system: IRAK1
# [17] = system: IRAK3
# [18] = system: IRAK4
# [19] = system: ITK
# [20] = system: JAK1(JH1domain-catalytic)
# 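Note: KINOMEscan kinase panel screen.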
SMILES,%Inh [1] [%],%Inh [2] [%],%Inh [3] [%],%Inh [4] [%],%Inh [5] [%],%Inh [6] [%],%Inh [7] [%],%Inh [8] [%],%Inh [9] [%],%Inh [10] [%],%Inh [11] [%],%Inh [12] [%],%Inh [13] [%],%Inh [14] [%],%Inh [15] [%],%Inh [16] [%],%Inh [17] [%],%Inh [18] [%],%Inh [19] [%],%Inh [20] [%]
O=C(Nc1n[nH]c2cc(-c3cccs3)ccc12)C1CC1 [SB-731284],0,0,37,4,63,6,0,0,78,0,57,73,0,0,40,35,9,45,0,0
O=C(Nc1n[nH]c2nc(-c3ccccc3)ccc12)C1CC1 [SB-708999],0,7,0,29,0,8,54,0,4,6,94,66,37,0,0,24,10,14,4,0
NCCC(NC(=O)c1cc(Br)c(-c2ccnc3[nH]ccc23)s1)c1ccccc1.O=C(O)C(F)(F)F.O=C(O)C(F)(F)F (stereo not shown) [GSK1307810],97.6,0,53,9,67,93.3,69,0,0,0,52,57,17,0,0,96.8,9,0,7,79
CSc1ccc(NC2=C(c3ccc(Cl)cc3)C(=O)NC2=O)cc1 [SB-317658],0,32,2,3,7,6,9,4,19,3,0,0,10,30,4,0,0,0,0,0
Cn1cc(-c2ccc3c(c2)CCN3C(=O)Cc2cc(F)cc(F)c2F)c2c(N)ncnc21 [GSK2634140],32,0,0,0,15,0,57,12,0,21,0,12,75,0,0,7,6,0,20,1
Cc1cccc(Nc2nc(NCCN)ncc2C(N)=O)c1 [GSK1292139],56,25,0,0,7,0,85,0,13,0,28,16,0,0,22,61,0,60,8,27
CC(C)c1nc(-c2cccc(NS(=O)(=O)c3c(F)cccc3F)c2)c(-c2ccnc(Nc3ccc(N4CCOCC4)nc3)n2)s1.Cl [GSK1723980],0,98.3,93.2,57,69,83,55,0,32,0,0,0,39,0,0,0,1,6,95.7,0
CC(C)(C)c1ccc(C(=O)Nc2cn3cc(-n4ccnc4)ccc3n2)cc1,7,18,32,28,12,21,0,0,0,0,2,9,0,5,26,21,55,65,14,11
Cn1cc(-c2cnc(N)c3c(-c4ccc5c(c4)CCN5C(=O)Cc4ccccc4)csc23)cn1 [GSK2593074],0,86,21,0,7,0,94,0,100,0,0,0,59,13,12,0,5,0,23,0
Cl.O=C(Nc1ccc(Oc2ccc3[nH]c(NC(=O)c4ccco4)nc3c2)cc1)Nc1cc(C(F)(F)F)ccc1F [GW683134],0,58,0,0,11,88,40,0,0,17,85,49,0,55,52,20,0,23,8,91.2
O=C(O)C(F)(F)F.O=c1[nH]ccc2nc(N[C@@H]3CCNC3)nc(Nc3ccc4c(c3)S(=O)(=O)CC4)c12 [GSK2181306],90,59,75,84,93.3,56,96.7,0,68,19,87,60,61,40,58,98.4,0,15,30,89
COC(=O)Nc1nc2ccc(Oc3ccc(CC(=O)Nc4cc(C(F)(F)F)ccc4F)cc3)cc2[nH]1 [GW680903],0,0,0,0,0,0,60,15,0,0,7,1,0,0,0,26,0,14,14,6
O=C1NC(=O)C(c2ccccc2Cl)=C1Nc1cccc(Cl)c1 [SB-342409],0,0,0,0,2,3,49,0,45,20,18,36,0,1,7,28,0,32,14,1
COc1cccc(-c2nc(-c3ccccc3)[nH]c2-c2ccncc2)c1 [SB-610250],66,0,0,0,15,7,43,31,3,16,33,35,0,0,5,48,0,46,15,23
CN(C)CCOc1ccc(-c2cc(-c3ccc(Cl)c(O)c3)c(-c3ccncc3)[nH]2)cc1.Cl.Cl [SB-684387],18,51,2,0,1,4,39,0,0,0,9,82,30,0,14,16,0,0,0,20
COc1ccc(NC(=O)c2ccoc2)cc1-c1ccc(C(=O)NCC2CC2)cc1 [GW810437],23,26,5,18,7,6,0,31,13,0,0,0,0,0,10,6,0,0,4,0
COc1cccc(CC(=O)N2CCc3cc(-c4cn(C)c5ncnc(N)c45)ccc32)c1 [GSK2608899],0,0,0,0,22,56,55,3,6,17,0,60,75,13,9,0,14,0,12,8
COc1cccc(NC(=O)NCCNc2ccnc(Nc3ccc(F)cc3)n2)c1 [GSK1379879],0,0,0,0,7,0,34,11,10,0,0,0,0,0,0,25,14,21,6,23
CCOc1nccc(-c2c(-c3ccc(F)cc3)ncn2C2CCNCC2)n1 [SB-249175],0,0,59,44,44,6,12,0,65,0,0,0,6,4,10,45,11,6,0,29
N#CC1(c2cccc(C(=O)Nc3cccc(Oc4ccc5nc(NC(=O)C6CC6)sc5n4)c3)c2)CC1,38,98.3,6,0,0,78,40,32,0,0,0,0,0,0,0,0,0,0,0,8
Cc1cc(-c2ccnc(Nc3cccc(C#N)c3)n2)cc(C)c1O [GSK1440913],60,0,98.3,98.9,98.2,88,65,43,79,0,61,67,28,23,0,52,82,11,9,0

SMILES,%Inh [1] [%],%Inh [2] [%],%Inh [3] [%],%Inh [4] [%],%Inh [5] [%],%Inh [6] [%],%Inh [7] [%],%Inh [8] [%],%Inh [9] [%],%Inh [10] [%],%Inh [11] [%],%Inh [12] [%],%Inh [13] [%],%Inh [14] [%],%Inh [15] [%],%Inh [16] [%],%Inh [17] [%],%Inh [18] [%],%Inh [19] [%],%Inh [20] [%]
CCn1c(-c2nonc2N)nc2c(-c3ccccc3)ncc(OCCCN)c21.O=C(O)C(F)(F)F.O=C(O)C(F)(F)F [GSK260205],9,0,0,0,38,0,0,0,10,0,32,16,3,0,0,29,0,21,14,11
O=C(Nc1n[nH]c2nc(-c3ccccc3O)ccc12)C1CC1 [SB-711880],0,0,27,7,0,0,0,0,26,0,0,0,10,0,0,0,2,0,46,36
CN(c1ccc(F)c(NC(=O)c2cccc(OC(C)(C)C#N)c2Cl)c1)c1ccc2nc(NC(=O)C3CC3)sc2n1,27,90,0,0,0,0,0,1,0,0,0,0,29,0,0,0,8,0,0,10
Nc1ncc(-c2cn[nH]c2)c2scc(-c3ccc4c(c3)CCN4C(=O)Cc3ccccc3)c12 [GSK2593067],0,92.6,0,1,4,0,94,0,0,4,0,31,50,24,13,0,25,0,25,2
Cc1ccc(Nc2ccnc(Nc3ccc(C)c(F)c3)n2)cc1O.Cl [GW582868],10,29,0,0,0,4,30,0,2,0,38,18,0,0,0,42,76,25,9,29
Nc1ncnc2scc(-c3ccc(NC(=O)Cc4cc(F)ccc4F)cc3)c12.O=C(O)C(F)(F)F [SB-731254-M],0,66,18,23,26,2,44,0,12,0,4,0,45,65,15,0,16,0,0,0
COc1cccc(C2=C(Nc3cccc(O)c3)C(=O)NC2=O)c1 [SB-390771],4,0,0,0,29,0,51,0,3,19,2,18,40,0,3,29,9,38,10,9
CN(C)CCNS(=O)(=O)c1ccc(-c2ccnc3[nH]ccc23)cc1 [GSK977620],84,0,82,82,90.5,43,42,0,5,2,85,98.8,2,0,0,55,45,17,54,12
CCn1cnc2c(NCc3ccccc3)ncnc21 [SKF-96418],10,9,27,9,33,33,0,48,0,0,26,19,0,0,2,25,0,0,0,6
Fc1cc(Cl)ccc1Nc1ccnc2cc(-c3ccc(CN4CCSCC4)o3)ccc12 [GW560106],28,95.3,3,0,0,0,20,71,0,25,31,9,0,0,0,18,7,0,8,11
CN(C)c1ncnc2nc[nH]c12 [SKF-31736],0,3,23,12,15,0,0,0,0,0,23,15,0,9,0,43,0,4,0,0
Nc1ncc(-c2ccc3nccc(-c4ccncc4)c3c2)cc1S(=O)(=O)N1CCCCC1 [GSK1693850],80,0,42,0,20,57,50,82,16,10,0,0,12,0,0,39,86,10,12,10
Cc1ccc(O)cc1Nc1ccnc2cc(-c3ccc(CN4CCCCC4)o3)ccc12 [GW557777],0,99.4,0,0,0,0,37,32,0,0,0,0,0,4,0,0,0,0,56,1
Cc1ccccc1CC(=O)N1CCc2cc(-c3cn(C)c4ncnc(N)c34)ccc21 [GSK2603346],0,13,0,0,1,0,74,0,0,0,12,28,49,8,0,0,0,6,20,5
CN(c1ccc(NC(=O)Nc2cccc(Cl)c2)cc1)c1ccnc(N)n1.Cl [GW830707],32,0,0,18,0,79,0,51,7,0,0,0,8,3,0,0,31,0,0,0
COc1ccc(C2=C(Nc3cccc(O)c3)C(=O)NC2=O)cc1 [SB-390766],0,41,0,2,63,93.5,36,0,10,0,26,44,0,0,2,60,0,45,7,58
CC(C)NCC(Cc1ccccc1)NC(=O)c1cc(Br)c(-c2ccnc3[nH]ccc23)s1.Cl.Cl (stereo not shown) [GSK1383281],89,0,30,0,35,91.6,44,0,11,4,0,23,30,0,0,15,2,12,3,35
O=C(O)C(F)(F)F.O=c1[nH]ccc2nc(N[C@@H]3CCNC3)nc(Nc3cc(Cl)cc(Cl)c3)c12 [GSK2188764],86,0,27,6,54,0,95.7,0,12,0,72,44,29,5,36,90.1,1,17,17,93.5
CC(=O)Nc1cn2nc(Oc3cccc(NC(=O)c4cccc(C(F)(F)F)c4)c3)ccc2n1,0,98.2,35,0,0,19,59,43,0,8,0,0,0,0,0,0,44,0,0,32
COc1cc(Nc2ccnc3cc(-c4ccncc4)ccc23)cc(OC)c1OC.Cl [GW494610],40,83,0,0,13,0,0,52,0,0,23,13,0,13,8,24,0,10,0,33
